# Out of some 96,000 compounds screened, about 20,000 (21%) were called active. Not all results are given here. Unmarked numbers belong to inactive results.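 The calls were made as follows: active = CYP2C19 inhibition above a set limit at 5 µM in the primary screen (cut at about 50% in these data); inactive = the rest.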
# Target: Cytochrome P450 2C19 (Homo sapiens) (UniProt P33261)
# Experiment: blockers of cytochrome P450 2C19 activity – biochemical, luminescence, ADME assay, primary screen (AID 778);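 also: plate controls were negative control wells for no effect and 2.5 mM tranylcypromine positive control for full effect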
# Conditions: CYP2C19 Supersomes, luciferin-H EGE luminescence, 30 min; at 5 µM; active compounds read high
# Sequence of Cytochrome P450 2C19 (Homo sapiens) (P33261 whole entry, looked up): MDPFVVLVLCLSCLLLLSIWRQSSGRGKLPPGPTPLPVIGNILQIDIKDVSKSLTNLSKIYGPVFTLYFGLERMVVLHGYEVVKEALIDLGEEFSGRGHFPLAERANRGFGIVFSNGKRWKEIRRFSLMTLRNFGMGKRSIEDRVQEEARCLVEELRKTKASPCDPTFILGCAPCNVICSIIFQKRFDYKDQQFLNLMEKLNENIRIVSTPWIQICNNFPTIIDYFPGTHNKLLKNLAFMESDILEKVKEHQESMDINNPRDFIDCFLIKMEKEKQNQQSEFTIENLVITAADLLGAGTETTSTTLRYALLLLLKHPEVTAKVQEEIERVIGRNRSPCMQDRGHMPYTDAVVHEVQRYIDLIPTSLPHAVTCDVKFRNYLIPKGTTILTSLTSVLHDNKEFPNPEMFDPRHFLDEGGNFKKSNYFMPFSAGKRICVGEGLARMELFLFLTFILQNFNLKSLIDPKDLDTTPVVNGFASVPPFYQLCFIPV
row,Structure (SMILES),inhibition
1,O=C(NCc1cn2ccsc2n1)Nc1cccc(Cl)c1,13.3%
2,N=c1ccn(CC(=O)NC(N)=O)c2ccccc12,-6.6%
3,C=CCn1c(C(C)NC(=O)CC)nc2ccccc21 (centres undefined),-3.9%
4,COc1ccc2c(c1OC)C(=O)OC2c1c(O)nc(SC)n(-c2ccccc2)c1=O (centres undefined),-15.5%
5,CC(=O)NC(Cc1ccc(F)cc1)C(=O)O (centres undefined),-5.1%
6,C=C(C)Cn1c(N2CCN(CC)CC2)nc2c1c(=O)[nH]c(=O)n2C,-24.3%
7,CC(C)(C)c1ccc(C(=O)NNC(=O)Cc2ccccc2)cc1,23.9%
8,CCC(=O)N1CCc2cc(S(=O)(=O)NC(C(=O)N3CCc4ccccc4C3)C(C)C)ccc21 (centres undefined),4.8%
9,Cc1cc2nnc(SCC(=O)N3CCN(c4ccccc4)CC3)n2c(N)n1,-9.1%
10,O=C(CN1CCN(c2ncc(C(F)(F)F)cc2Cl)CC1)Nc1ccc2c(c1)OCO2,22%
11,COc1ccc(OCCCC(=O)Oc2ccc(OC)cc2)cc1,6.3%
12,CCOc1cccc(-n2nnnc2-c2ccc(OC)cc2)c1,100% (active)
13,O=C(CN1CCOCC1)Nc1ccc(NC(=O)CN2CCOCC2)c(Cl)c1,-2.2%
14,Cc1ccccc1C(=O)NCCN=C1NS(=O)(=O)c2ccccc21,11.7%
15,Cc1nn(C)c(Oc2ccccc2)c1CCNS(=O)(=O)c1ccc(F)cc1,96.7% (active)
16,CCCOn1c(-n2nc(C)cc2C)nc2ccccc2c1=O,47.2%
17,O=[N+]([O-])c1ccc(NCCCN2CCOCC2)c(Cl)c1,52% (active)
18,COCCCNC(=O)c1ccc2c(c1)ncn2-c1ccccc1OC,1.5%
19,O=C(CSc1nnc2ccccn12)c1ccccc1,13.9%
20,Cc1noc(C)c1S(=O)(=O)Nc1ccc(C(=O)O)cc1,2.3%
21,CCCOc1ccc(N2C(=O)CC(N(CCc3ccc(S(N)(=O)=O)cc3)C(C)=O)C2=O)cc1 (centres undefined),-16.6%
22,CCNc1nc(N)nc(-c2cc(Cl)ccc2OC)n1,24.4%
23,O=c1[nH]c(CSc2ncc(-c3ccc(F)cc3)n2Cc2ccco2)nc2ccccc12,32%
24,CCOc1cc(C(=O)N2CCc3cc(OC)c(OC)cc3C2)ccc1OC(F)F,51.6% (active)
25,Cc1ccc(-n2nc(N)c3c(=O)oc(N(C)C)nc32)cc1,17.8%

row,Structure (SMILES),inhibition
1,CCCc1ccc(-c2c(C)sc(NC(=O)c3ccnn3C)c2C#N)cc1,23.9%
2,CCOc1ccc(-c2c(C)n([O-])c3c([n+]2=O)CCCC3)cc1,9.2%
3,CCC1(CC)NC(=O)N(CC(=O)OCC(=O)Nc2ccc(C(F)(F)F)cc2)C1=O,-6.3%
4,COc1ccc(C(=O)N2CCc3cc(OC)c(OC)cc3C2c2cccc([N+](=O)[O-])c2)cc1 (centres undefined),53.7% (active)
5,c1ccc2c(C[n+]3csc4ccccc43)cccc2c1,60.7% (active)
6,CCn1c(COc2ccccc2)nnc1SCC(=O)Nc1ccc2c(c1)OCCO2,18.3%
7,CCN(CC)Cc1csc2ccc(Br)cc12,5.2%
8,O=C(COc1ccc(Cl)cc1)NCCSc1ccccc1,14.6%
9,COc1ccc2c(c1)CCc1c(C(=O)Nc3c(C)n(C)n(-c4ccccc4)c3=O)noc1-2,25.7%
10,Cc1c(C(=O)Nc2ccccc2Cl)oc2ccc(S(=O)(=O)N3CCC4(CC3)OCCO4)cc12,7.5%
11,C=CCn1c(=O)c2ccccc2n2c(SCC(=O)N3CCCc4ccccc43)nnc12,36.5%
12,COc1ccc(-c2c3c(=O)n(C)c(=O)n(C)c3cn2-c2cccc(OC)c2)cc1,-4%
13,Cc1ccccc1CS(=O)(=O)CC1(O)CCN(C(=O)c2cccc(C(F)(F)F)c2)CC1,19.1%
14,O=C(/C(=N\O)n1cncn1)c1ccc(Br)cc1Br,33.6%
15,Cn1cccc1C(=O)Nc1nccs1,8.5%
16,CCCNC(=O)CN(Cc1ccccc1F)S(=O)(=O)c1ccc(C)cc1,64.4% (active)
17,COC(=O)c1ccc(C2CC(=O)Nc3cc(OC)c(OC)cc32)cc1 (centres undefined),36.1%
18,COc1ccc(-c2nn(-c3ccccc3)cc2C(=O)Nc2nc(CC(C)=O)ns2)cc1,-1%
19,CC(NC(=O)CSc1nc2c(cc1C#N)CN(C)CC2)c1ccccc1 (centres undefined),79.6% (active)
20,COc1ccc(CCNC(=O)c2cc3sccc3n2C)cc1OC,50.9% (active)
21,O=C(O)CSC(NC(=O)c1cccnc1)(C(F)(F)F)C(F)(F)F,-13.3%
22,CCc1cc2c(N3CCN(c4nnc(CC)s4)CC3)ncnc2s1,52.3% (active)
23,COC(C)(C)[C@]12CC(O)(C(C)C)ON1[C@H]1CCCCC1N2O (some centres undefined),7%
24,Cc1ccc(C(=O)/C=C/c2c(C)nn(-c3ccccc3)c2Cl)cc1,76.2% (active)

# From PubChem BioAssay AID778 (Sanford-Burnham Center for Chemical Genomics, 2007)
